Targets with a hit are over-represented here; the source holds about 8,800 in all. About 0.5% of all pairs of compound and target were hits.
What was measured:
Assay in all cases: log2 fold change, soluble protein after heating vs DMSO (PISA); higher = thermal stabilisation; K562 lysate, 10 uM; active = over 0.2 and 3.5 SD of the protein, either way, in both replicates (recomputed)
[1] = compound: C1=CC=C(C=C1)[C@H](COC2=CC3=C(C=C2)NC(=O)N3)NC(=O)C4=CC=CN(C4=O)CC5=CC(=C(C=C5)F)F
How it was run: (§1)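 A 30 min treatment with 10 μM compound was applied to crude K562 extract at 1 mg/mL protein in PBS pH 7.4 with 1 mM MgCl2. Heating for 3 min spanned 48°C-58°C, after which aliquots were pooled, adjusted to 0.5% NP-40 at 4°C and spun at 21,000xg for 90 min. TMTpro 16plex LC-MS/MS of the supernatant, with channel sums equalised, gave values recorded as log-two fold change in thermal stability against solvent controls, from duplicates.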

[2] = compound: CC1=C(SC2=C1C(=N[C@H](C3=NN=C(N32)C)CC(=O)N)C4=CC=C(C=C4)Cl)C
How it was run: as §1

[3] = compound: CC1=C2C(=CC=C1)N=C(N(C2=O)C3=CC=CC=C3C)CN4C=NC5=C(N=CN=C54)N
How it was run: as §1

[4] = compound: Cc1sc2c(c1C)C(c1ccc(Cl)cc1)=N[C@@H](CC(=O)OC(C)(C)C)c1nnc(C)n1-2
How it was run: as §1

[5] = compound: c1ccc([C@@H]2C[C@H]2NC2CCNCC2)cc1
How it was run: as §1

Measured: log2 fold change

PDXK (UniProt O00764)
Sequence of UniProt O00764 (O00764 whole entry, looked up): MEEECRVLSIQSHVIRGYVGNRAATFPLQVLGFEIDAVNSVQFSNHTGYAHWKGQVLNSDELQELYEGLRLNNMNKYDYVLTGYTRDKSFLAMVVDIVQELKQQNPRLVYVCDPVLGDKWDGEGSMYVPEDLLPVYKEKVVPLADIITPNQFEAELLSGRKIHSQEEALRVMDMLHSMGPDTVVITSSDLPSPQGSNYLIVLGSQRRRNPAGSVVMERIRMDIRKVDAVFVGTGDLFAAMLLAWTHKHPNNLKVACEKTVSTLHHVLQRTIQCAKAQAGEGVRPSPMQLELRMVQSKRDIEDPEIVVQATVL
inactive: [1] 0.014 | [2] -0.039 | [3] -0.029 | [4] -0.028 | [5] -0.056

PRKCSH (UniProt K7ELL7)
inactive: [1] 0.045 | [2] -0.027 | [3] -0.157 | [4] -0.112 | [5] -0.048

PRPH isoform 2 (UniProt P41219)
Sequence of UniProt P41219 (P41219 whole entry, looked up): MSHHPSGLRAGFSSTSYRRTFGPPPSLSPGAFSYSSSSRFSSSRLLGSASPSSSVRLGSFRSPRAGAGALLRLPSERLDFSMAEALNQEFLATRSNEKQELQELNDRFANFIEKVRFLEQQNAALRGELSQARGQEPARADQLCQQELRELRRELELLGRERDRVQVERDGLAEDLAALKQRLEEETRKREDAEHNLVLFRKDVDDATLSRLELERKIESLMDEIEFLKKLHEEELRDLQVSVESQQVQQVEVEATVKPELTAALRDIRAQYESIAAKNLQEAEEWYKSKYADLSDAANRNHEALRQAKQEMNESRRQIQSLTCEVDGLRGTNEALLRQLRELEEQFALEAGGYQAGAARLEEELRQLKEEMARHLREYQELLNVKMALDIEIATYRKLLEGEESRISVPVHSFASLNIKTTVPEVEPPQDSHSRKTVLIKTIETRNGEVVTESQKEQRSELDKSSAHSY
inactive: [1] 0.002 | [2] -0.006 | [3] 0.03 | [4] -0.059 | [5] 0.119

QKI (UniProt Q96PU8)
inactive: [1] -0.071 | [2] -0.001 | [3] -0.023 | [4] 0.04 | [5] -0.034

PCBD2 (UniProt Q9H0N5)
inactive: [1] -0.019 | [2] 0.048 | [3] 0.002 | [4] -0.011 | [5] -0.172

PPP1R14C (UniProt Q8TAE6)
inactive: [1] -0.019 | [2] 0.024 | [3] 0.051 | [4] -0.078 | [5] -0.147

PCBP2 isoform 8 (UniProt Q15366)
inactive: [1] 0.098 | [2] 0.065 | [3] -0.038 | [4] -0.044 | [5] -0.101

POLR2F (UniProt P61218)
inactive: [1] 0.013 | [2] -0.105 | [3] -0.163 | [4] 0.381 | [5] 0.359

PCYT1B (UniProt Q9Y5K3)
inactive: [1] -0.006 | [2] 0.033 | [3] -0.01 | [4] -0.03 | [5] -0.073

PYURF (UniProt Q96I23)
inactive: [1] 0.03 | [2] 0.048 | [3] 0.126 | [4] 0.007 | [5] -0.091

PI4K2B (UniProt Q8TCG2)
inactive: [1] -0.033 | [2] 0.048 | [3] 0.074 | [4] 0.068 | [5] 0.077

PTGS1 isoform 6 (UniProt P23219)
Sequence of UniProt P23219 (P23219 whole entry, looked up): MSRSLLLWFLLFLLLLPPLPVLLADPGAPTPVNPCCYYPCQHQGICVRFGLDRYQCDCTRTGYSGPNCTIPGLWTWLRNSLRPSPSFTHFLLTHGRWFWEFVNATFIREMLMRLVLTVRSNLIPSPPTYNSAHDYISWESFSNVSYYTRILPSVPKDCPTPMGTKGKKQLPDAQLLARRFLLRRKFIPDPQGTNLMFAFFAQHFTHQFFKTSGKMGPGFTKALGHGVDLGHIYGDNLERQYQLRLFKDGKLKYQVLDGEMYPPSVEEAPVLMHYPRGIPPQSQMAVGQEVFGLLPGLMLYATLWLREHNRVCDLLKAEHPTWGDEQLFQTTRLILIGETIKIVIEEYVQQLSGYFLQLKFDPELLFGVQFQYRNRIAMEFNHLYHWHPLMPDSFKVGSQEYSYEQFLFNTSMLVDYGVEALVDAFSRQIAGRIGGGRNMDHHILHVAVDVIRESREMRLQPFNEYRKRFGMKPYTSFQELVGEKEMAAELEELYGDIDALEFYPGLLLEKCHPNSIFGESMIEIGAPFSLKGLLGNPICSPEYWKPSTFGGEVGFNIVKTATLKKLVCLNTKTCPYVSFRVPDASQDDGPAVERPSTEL
inactive: [1] -0.007 | [2] -0.035 | [3] 0.077 | [4] -0.026 | [5] -0.11

PLXNB2 (UniProt O15031)
inactive: [1] -0.034 | [2] 0.037 | [3] 0.014 | [4] 0.004 | [5] -0.024

PPP4R2 (UniProt Q9NY27)
inactive: [1] 0.019 | [2] 0.025 | [3] -0.001 | [4] -0.026 | [5] -0.009

POGK (UniProt Q9P215)
inactive: [1] -0.142 | [2] 0.13 | [3] -0.008 | [4] 0.016 | [5] -0.068

PTPN23 (UniProt Q9H3S7)
inactive: [1] -0.033 | [2] 0.011 | [3] 0.007 | [4] 0.024 | [5] 0

PRMT8 (UniProt Q9NR22)
inactive: [1] -0.016 | [2] 0.031 | [3] 0.01 | [4] -0.041 | [5] -0.147

PCBP2 isoform 3 (UniProt Q15366)
inactive: [1] -0.011 | [2] 0.017 | [3] -0.041 | [4] 0.061 | [5] 0.05

PUS1 (UniProt Q9Y606)
Sequence of UniProt Q9Y606 (Q9Y606 whole entry, looked up): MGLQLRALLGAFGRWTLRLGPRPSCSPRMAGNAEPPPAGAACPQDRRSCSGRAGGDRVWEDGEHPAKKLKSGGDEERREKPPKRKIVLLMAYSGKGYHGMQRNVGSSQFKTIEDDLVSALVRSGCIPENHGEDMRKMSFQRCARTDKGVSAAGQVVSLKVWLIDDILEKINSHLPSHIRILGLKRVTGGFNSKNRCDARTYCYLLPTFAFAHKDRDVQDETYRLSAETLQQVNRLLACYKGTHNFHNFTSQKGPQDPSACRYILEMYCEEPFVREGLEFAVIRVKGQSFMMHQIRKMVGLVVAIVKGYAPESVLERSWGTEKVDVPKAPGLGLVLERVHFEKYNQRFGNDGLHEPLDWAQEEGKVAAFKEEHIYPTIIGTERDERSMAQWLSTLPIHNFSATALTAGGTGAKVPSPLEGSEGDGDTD
inactive: [1] 0 | [2] 0.014 | [3] 0.013 | [4] -0.024 | [5] 0.029

PPP1R8 (UniProt Q12972)
inactive: [1] 0.006 | [2] 0.017 | [3] 0.003 | [4] 0.059 | [5] -0.142

PCBP2 (UniProt H3BRU6)
inactive: [1] 0.166 | [2] -0.15 | [3] -0.208 | [4] 0.104 | [5] -0.11

PCIF1 (UniProt Q9H4Z3)
inactive: [1] -0.015 | [2] -0.013 | [3] 0.026 | [4] 0.066 | [5] -0.111

PREP (UniProt P48147)
inactive: [1] 0.006 | [2] 0.02 | [3] 0.013 | [4] -0.02 | [5] 0.03

POLB (UniProt P06746)
inactive: [1] -0.02 | [2] -0.005 | [3] 0.028 | [4] 0.041 | [5] 0.021

PIK3CG (UniProt P48736)
inactive: [1] -0.076 | [2] -0.065 | [3] 0.109 | [4] -0.047 | [5] -0.105

PPM1H (UniProt Q9ULR3)
inactive: [1] 0.011 | [2] -0.023 | [3] -0.008 | [4] 0.062 | [5] 0.05

PHGDH (UniProt O43175)
Sequence of UniProt O43175 (O43175 whole entry, looked up): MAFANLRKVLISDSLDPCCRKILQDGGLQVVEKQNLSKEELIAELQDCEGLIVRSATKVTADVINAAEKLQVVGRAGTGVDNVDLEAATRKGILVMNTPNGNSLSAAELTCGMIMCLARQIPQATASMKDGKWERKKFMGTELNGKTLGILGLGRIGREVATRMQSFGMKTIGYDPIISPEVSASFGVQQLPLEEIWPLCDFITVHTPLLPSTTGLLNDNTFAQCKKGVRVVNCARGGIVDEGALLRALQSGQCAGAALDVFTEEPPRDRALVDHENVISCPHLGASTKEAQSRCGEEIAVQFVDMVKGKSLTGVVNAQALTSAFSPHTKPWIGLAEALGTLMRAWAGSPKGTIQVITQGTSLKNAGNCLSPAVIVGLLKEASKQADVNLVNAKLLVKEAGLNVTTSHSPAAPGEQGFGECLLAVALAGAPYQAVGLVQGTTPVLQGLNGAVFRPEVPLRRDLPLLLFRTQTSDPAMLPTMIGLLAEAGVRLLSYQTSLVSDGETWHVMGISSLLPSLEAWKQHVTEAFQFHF
inactive: [1] -0.014 | [2] 0.017 | [3] 0.047 | [4] 0.046 | [5] 0.052

PTPN1 (UniProt P18031)
inactive: [1] -0.006 | [2] 0.008 | [3] 0.01 | [4] -0.026 | [5] 0.005

PDXDC1 (UniProt Q6P996)
Sequence of UniProt Q6P996 (Q6P996 whole entry, looked up): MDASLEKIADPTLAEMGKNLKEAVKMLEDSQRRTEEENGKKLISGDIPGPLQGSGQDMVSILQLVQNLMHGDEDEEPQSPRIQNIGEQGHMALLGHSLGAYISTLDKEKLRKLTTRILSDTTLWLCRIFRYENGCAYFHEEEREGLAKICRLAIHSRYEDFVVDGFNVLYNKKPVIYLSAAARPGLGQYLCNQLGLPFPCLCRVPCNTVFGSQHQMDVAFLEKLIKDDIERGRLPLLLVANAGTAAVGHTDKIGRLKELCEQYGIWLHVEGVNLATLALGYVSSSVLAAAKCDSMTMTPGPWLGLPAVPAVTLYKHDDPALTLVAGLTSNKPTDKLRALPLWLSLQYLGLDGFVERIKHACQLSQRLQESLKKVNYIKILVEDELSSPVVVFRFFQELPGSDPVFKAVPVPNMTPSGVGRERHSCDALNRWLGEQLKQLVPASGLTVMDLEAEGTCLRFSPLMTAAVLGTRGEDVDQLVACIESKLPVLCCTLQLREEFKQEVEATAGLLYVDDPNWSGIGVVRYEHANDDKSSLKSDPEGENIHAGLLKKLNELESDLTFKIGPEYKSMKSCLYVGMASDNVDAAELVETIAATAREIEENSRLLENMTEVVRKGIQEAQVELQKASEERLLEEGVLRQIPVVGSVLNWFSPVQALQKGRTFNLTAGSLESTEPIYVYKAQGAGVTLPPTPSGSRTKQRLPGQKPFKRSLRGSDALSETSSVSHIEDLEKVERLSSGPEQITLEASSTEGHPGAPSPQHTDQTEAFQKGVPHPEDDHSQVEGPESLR
inactive: [1] 0.025 | [2] 0.022 | [3] 0.01 | [4] 0.02 | [5] 0.014

PRKAR2A (UniProt P13861)
inactive: [1] 0.009 | [2] 0.012 | [3] 0.038 | [4] -0.011 | [5] 0.027

PPIE (UniProt Q9UNP9)
Sequence of UniProt Q9UNP9 (Q9UNP9 whole entry, looked up): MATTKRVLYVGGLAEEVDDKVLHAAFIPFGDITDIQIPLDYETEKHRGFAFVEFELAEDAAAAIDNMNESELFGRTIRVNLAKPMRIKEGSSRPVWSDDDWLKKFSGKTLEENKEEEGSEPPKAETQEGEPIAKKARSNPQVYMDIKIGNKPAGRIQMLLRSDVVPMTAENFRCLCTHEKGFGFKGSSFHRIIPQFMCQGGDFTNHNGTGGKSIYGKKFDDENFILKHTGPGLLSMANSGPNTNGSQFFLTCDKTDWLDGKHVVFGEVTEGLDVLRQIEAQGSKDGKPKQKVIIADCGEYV
inactive: [1] 0.033 | [2] -0.023 | [3] 0.026 | [4] -0.04 | [5] -0.144

PFKFB4 (UniProt Q16877)
inactive: [1] -0.066 | [2] 0.023 | [3] 0.059 | [4] -0.053 | [5] -0.007

PI4KB (UniProt Q9UBF8)
inactive: [1] 0.022 | [2] -0.006 | [3] -0.019 | [4] -0.005 | [5] 0.002

PPP2CA (UniProt P67775)
inactive: [1] -0.108 | [2] 0.037 | [3] 0.037 | [4] 0.092 | [5] -0.092

PFAS (UniProt O15067)
inactive: [1] 0.007 | [2] 0.017 | [3] 0.02 | [4] 0.042 | [5] 0.023

PITRM1 isoform 2 (UniProt Q5JRX3)
Sequence of UniProt Q5JRX3 (Q5JRX3 whole entry, looked up): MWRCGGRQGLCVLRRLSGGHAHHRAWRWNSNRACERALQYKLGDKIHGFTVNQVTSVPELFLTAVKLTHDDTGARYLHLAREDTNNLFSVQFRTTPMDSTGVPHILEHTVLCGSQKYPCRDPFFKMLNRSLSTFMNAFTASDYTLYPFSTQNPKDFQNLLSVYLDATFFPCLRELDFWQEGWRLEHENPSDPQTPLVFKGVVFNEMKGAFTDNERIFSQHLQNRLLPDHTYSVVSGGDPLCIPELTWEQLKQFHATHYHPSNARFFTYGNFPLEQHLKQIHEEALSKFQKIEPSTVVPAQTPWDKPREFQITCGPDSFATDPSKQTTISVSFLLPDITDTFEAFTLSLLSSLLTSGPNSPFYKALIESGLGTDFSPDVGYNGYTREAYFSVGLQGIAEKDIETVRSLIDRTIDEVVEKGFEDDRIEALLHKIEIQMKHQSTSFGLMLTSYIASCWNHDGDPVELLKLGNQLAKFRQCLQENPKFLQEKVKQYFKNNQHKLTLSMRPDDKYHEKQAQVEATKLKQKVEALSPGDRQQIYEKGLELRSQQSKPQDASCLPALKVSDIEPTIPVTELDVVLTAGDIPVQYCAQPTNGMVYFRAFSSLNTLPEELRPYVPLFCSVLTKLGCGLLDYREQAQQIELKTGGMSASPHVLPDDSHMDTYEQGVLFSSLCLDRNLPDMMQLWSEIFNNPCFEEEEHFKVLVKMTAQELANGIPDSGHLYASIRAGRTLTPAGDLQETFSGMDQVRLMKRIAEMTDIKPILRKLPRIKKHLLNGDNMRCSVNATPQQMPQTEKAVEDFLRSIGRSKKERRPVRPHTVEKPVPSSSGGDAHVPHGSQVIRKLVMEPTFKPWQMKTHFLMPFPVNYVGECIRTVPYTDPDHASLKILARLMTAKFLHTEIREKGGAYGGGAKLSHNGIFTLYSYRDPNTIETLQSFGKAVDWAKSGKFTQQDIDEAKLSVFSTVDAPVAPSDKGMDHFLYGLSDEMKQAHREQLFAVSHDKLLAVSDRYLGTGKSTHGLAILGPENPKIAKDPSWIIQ
inactive: [1] 0.158 | [2] -0.193 | [3] 0.005 | [4] 0.04 | [5] 0.01

PIK3CD (UniProt O00329)
inactive: [1] -0.053 | [2] 0.075 | [4] -0.027 | [5] 0.043
active: [3] 0.443

PIGO (UniProt Q8TEQ8)
inactive: [1] -0.098 | [2] -0.058 | [3] -0.014 | [4] -0.023 | [5] 0.039

PHLDB1 (UniProt Q86UU1)
inactive: [1] -0.006 | [2] 0.007 | [3] 0.054 | [4] -0.027 | [5] 0.036

POLR3E (UniProt Q9NVU0)
inactive: [1] -0.031 | [2] -0.003 | [3] -0.001 | [4] -0.002 | [5] -0.012

PPIL3 (UniProt Q9H2H8)
active: [5] -0.237
inactive: [1] 0.067 | [2] -0.012 | [3] 0.035 | [4] 0.028

PLEKHA5 isoform 6 (UniProt Q9HAU0)
inactive: [1] 0 | [2] -0.112 | [3] -0.06 | [4] -0.013 | [5] 0.045

PRKAB2 (UniProt O43741)
inactive: [1] 0.1 | [2] -0.012 | [3] 0.009 | [4] -0.047 | [5] -0.418

PRMT5 (UniProt O14744)
inactive: [1] -0.01 | [2] 0.031 | [3] 0.006 | [4] -0.013 | [5] 0.002

NA (UniProt Q4G0T1)
inactive: [4] -0.027 | [5] -0.025

PPIC (UniProt P45877)
inactive: [1] 0.209 | [2] -0.242 | [3] 0.12 | [4] 0.005 | [5] 0.055

PRG4 (UniProt Q92954)
active: [5] -1.18
inactive: [1] 0.03 | [2] -0.081 | [4] -0.059

PDPK1 (UniProt O15530)
Sequence of UniProt O15530 (O15530 whole entry, looked up): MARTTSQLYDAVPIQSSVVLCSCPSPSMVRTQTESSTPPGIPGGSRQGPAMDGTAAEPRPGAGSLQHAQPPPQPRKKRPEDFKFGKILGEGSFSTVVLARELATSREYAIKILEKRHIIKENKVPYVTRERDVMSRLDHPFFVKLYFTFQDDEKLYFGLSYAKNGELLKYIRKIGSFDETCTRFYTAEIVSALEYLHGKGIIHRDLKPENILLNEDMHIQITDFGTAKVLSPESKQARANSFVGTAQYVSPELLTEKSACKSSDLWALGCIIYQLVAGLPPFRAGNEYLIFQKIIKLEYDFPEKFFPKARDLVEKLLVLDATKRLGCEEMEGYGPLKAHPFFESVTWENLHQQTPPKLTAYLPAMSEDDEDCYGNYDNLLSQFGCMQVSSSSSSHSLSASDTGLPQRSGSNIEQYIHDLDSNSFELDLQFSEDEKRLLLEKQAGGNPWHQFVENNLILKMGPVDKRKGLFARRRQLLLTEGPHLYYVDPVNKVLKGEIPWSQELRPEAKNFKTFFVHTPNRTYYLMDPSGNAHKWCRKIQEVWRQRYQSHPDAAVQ
inactive: [2] 0 | [3] -0.035 | [4] 0.022 | [5] -0.069
